Measured values: PubChem BioAssay (NCATS)
Records with an inconclusive call do not appear. Entries that show only a call come without a potency. Unmarked numbers belong to inactive results. Activity calls are given as the source filed them. The call rests on the fitted dose curve; in most records, active means well fitted inhibition curve with a large enough effect; inconclusive means small, poorly fitted or top-dose-only effect; inactive means no such curve, though single readings can be large or run the other way. Where a SMILES comes first, the peptide text is derived from it. The star is where a group is joined. Cbz = O=C(OCc1ccccc1)*; CH2F = FC*

These molecules were tested on Zika virus NS2B-NS3 protease (linked construct) (assay: Primary screen NINDS Rhodamine qHTS for Zika virus inhibitors (AID 1347160; further: nearly all actives have a fitted effect of over 55% in size)). Settings: purified NS2B-NS3 protease, Rhodamine110 substrate fluorescence; series mostly up to 33.1 µM.
Method in brief: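 Percent inhibition, normalized to uninhibited and enzyme-free controls, is fitted to a 4-parameter Hill equation. Fluorescence change comes from a 15-min cleavage of 1.5 microM bis-peptide Rhodamine110 substrate by 25 nM linked NS2B-NS3 at room temperature.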
Potency means the concentration at half of the fitted maximal effect.

Row | SMILES | Potency | activity change, negative = inhibition
1 | C=C1CC[C@@H]2[C@](C)(CO)[C@H](O[C@@H]3O[C@H](CO)[C@@H](O)[C@H](O)[C@H]3O)CC[C@@]2(C)[C@@H]1C/C=C1/C(=O)OC[C@H]1O | inactive | 
2 | Cn1c2ccc(NC(=O)c3ccccc3)cc2c(=O)n2nc(C(=O)O)cc12 | inactive | 
3 | C=C1CC/C=C(/C(=O)O)CCC2C1CC2(C)C (centres undefined) | inactive | 
4 | CC1OC(OC2C(OC3C(O[C@H]4CC[C@@]5(C)C(CC[C@]6(C)C5C(=O)CC5=C7CC(C)(C)CC(O)[C@]7(C)CC[C@]56C)C4(C)C)OC(C(=O)O)C(O)C3O)OCC(O)C2O)C(O)C(O)C1O (some centres undefined) | inactive | 
5 | C[C@@H]1O[C@@H](O[C@H]2[C@@H]3C=CO[C@@H](O[C@@H]4O[C@H](CO)[C@@H](O)[C@H](O)[C@H]4O)[C@@H]3[C@@]3(CO)O[C@@H]23)[C@H](O)[C@H](O)[C@H]1OC(=O)/C=C/c1ccc(O)cc1 | inactive | 
6 | COC(=O)c1ccccc1O[C@@H]1O[C@H](CO[C@@H]2OC[C@@H](O)[C@H](O)[C@H]2O)[C@@H](O)[C@H](O)[C@H]1O | inactive | 
7 | O=C(N[C@@H]1CC[C@@H](c2cccc(F)c2F)CN(CC(F)(F)F)C1=O)N1CCC(n2c(=O)[nH]c3ncccc32)CC1 | inactive | 
8 | CC(=O)OC1C(O)/C(C)=C\C2C(OC(=O)c3ccccc3)C(C)CC2(OC(C)=O)C(OC(C)=O)C(C)/C=C/C(C)(C)C1OC(C)=O (centres undefined) | inactive | 
9 | Cc1oc2nc3c(c(NC(=O)CN4CCCC4=O)c2c1C)CCCC3 | inactive | 
10 | CC[C@H](C)[C@H](NC(=O)[C@H](Cc1ccc(O)cc1)NC(=O)[C@@H](N)C(C)C)C(=O)N[C@@H](Cc1cnc[nH]1)C(=O)N1CCC[C@H]1C(=O)N[C@@H](Cc1ccccc1)C(=O)O |  | 8.38% [at 4.91 µM]
11 | COc1cc(C(O)C2COC(c3ccc(OC4OC(CO)C(O)C(O)C4O)c(OC)c3)C2CO)ccc1O (centres undefined) | inactive | 
12 | O=C1C[C@@]2(C(=O)N1)C(=O)N(Cc1ccc(Br)cc1F)C(=O)c1cccn12 | inactive | 
13 | COC(=O)[C@]1(Cc2ccc(O)c(CC=C(C)C)c2)OC(=O)C(O)=C1c1ccc(O)cc1 | inactive | 
14 | CC1(C)CC[C@]2(C(=O)O)CC[C@]3(C)C(=CCC4[C@@]5(C)CC[C@H](O)C(C)(C)C5CC[C@]43C)C2C1 (some centres undefined) | inactive | 
15 | N=C(N)c1ccc2nc(-c3cc(CC(=O)NC(CC(=O)O)C(=O)O)cc(-c4cc(S(N)(=O)=O)ccc4O)c3O)[nH]c2c1 (centres undefined) | inactive | 
16 | C/C=C(/C)C(=O)O[C@@H]1C[C@@H](OC(=O)/C(C)=C\C)[C@@]2(C)C3C(=O)C=C(C)C2C3C1(C)C | inactive | 
17 | COc1c2cc(c(O)c1OC)CCCCC(O)CCc1ccc(O)c-2c1 (centres undefined) | inactive | 
18 | CC1OC(O[C@@H]2[C@H](O)[C@@H](OC3OC(CO)C(O)C(O)C3O)[C@H](OC(=O)[C@]34CCC(C)(C)C[C@H]3C3=CCC5[C@@]6(C)CC[C@H](O[C@@H]7O[C@H](C(=O)O)[C@@H](O)[C@H](O[C@@H]8OC[C@@H](O)[C@H](O)[C@H]8O)[C@H]7O[C@@H]7O[C@H](CO)[C@H](O)[C@H](O)[C@H]7O)[C@@](C)(C=O)C6CC[C@@]5(C)[C@]3(C)C[C@H]4O)O[C@@H]2C)C(O)C(O)C1OC1OCC(O)C(O)C1O (some centres undefined) | inactive | 
19 | C[C@@H]1O[C@@H](OC2C(O[C@H]3[C@H](O[C@H]4CC[C@@]5(C)C(CC[C@]6(C)C5CC=C5C7CC(C)(C)CC(O)[C@]7(C)CC[C@]56C)C4(C)C)O[C@H](C(=O)O)[C@@H](O)[C@@H]3O)OC(CO)C(O)C2O)[C@H](O)[C@H](O)[C@H]1O (some centres undefined) | inactive | 
20 | CC1CC(=O)[C@]2(O)C(C(=O)OCCc3ccc(O)cc3)=CO[C@@H](O[C@@H]3O[C@H](CO)[C@@H](O)[C@H](O)[C@H]3O)[C@H]12 (some centres undefined) | inactive | 

Row | SMILES | Potency | activity change, negative = inhibition
21 | CC(=O)O[C@@H]1C(O)C[C@@]2(C)C(CC[C@@H](C)C23Cc2c(O)cc4c(c2O3)CNC4=O)C1(C)C (some centres undefined) | inactive | 
22 | C[C@]1(OC(=O)/C=C/c2ccc(O)cc2)C[C@@H](O)[C@]2(O)C=CO[C@@H](O[C@@H]3O[C@H](CO)[C@@H](O)[C@H](O)[C@H]3O)C12 (some centres undefined) | inactive | 
23 | C/C=C(\C)C(=O)OC[C@H]1O[C@@H](O[C@H]2[C@@H](O[C@H]3O[C@H](COC(=O)/C(C)=C/C)[C@@H](O)[C@H](O)[C@H]3O[C@@H]3O[C@H](COC(=O)/C(C)=C/C)[C@@H](O)[C@H](OC(=O)/C(C)=C/C)[C@H]3O)O[C@H](COC(=O)/C(C)=C/C)[C@@H](O)[C@@H]2O)[C@H](O)[C@@H](O)[C@@H]1O | inactive | 
24 | CC[C@@H]1[C@H]2CCCCN3C(=O)C[C@H]([C@@H]4[C@H]1OC(=O)[C@H]4C)[C@@H]23 | inactive | 
25 | O=C(OCC1=C[C@@H](O)[C@@H]2C=CO[C@@H](O[C@@H]3O[C@H](CO)[C@@H](O)[C@H](O)[C@H]3O)[C@H]12)c1ccc(O)cc1 | inactive | 
26 | CC1CC(=O)[C@]2(O)C(C(=O)OCCc3ccc(O)c(O)c3)=CO[C@@H](O[C@@H]3O[C@H](CO)[C@@H](O)[C@H](O)[C@H]3O)[C@H]12 (some centres undefined) | inactive | 
27 | O=C(Nc1cc(-c2ccccc2)nn1-c1ccccc1F)c1ccc([N+](=O)[O-])cc1 | inactive | 
28 | CC(C)=CC1C[C@](C)(O)[C@@H]2[C@H]3CCC4[C@@]5(C)CC[C@H](O[C@@H]6OC[C@H](O)[C@H](O[C@@H]7O[C@H](CO[C@@H]8O[C@H](CO)[C@@H](O)[C@H](O)[C@H]8O)[C@@H](O)[C@H](O)[C@H]7O)[C@H]6O[C@@H]6O[C@@H](C)[C@H](O)[C@@H](O)[C@H]6O)C(C)(C)[C@@H]5CC[C@@]4(C)[C@@]34CO[C@@]2(C4)O1 (some centres undefined) | inactive | 
29 | C=C(C)[C@@H]1CC[C@]2(CO)CC[C@]3(C)[C@H](CC[C@@H]4[C@@]5(C)CC[C@H](O)C(C)(C)[C@@H]5CC[C@]43C)[C@@H]12 | inactive | 
30 | COC(=O)CC[C@H](NC(=O)[C@H](CC(C)C)NC(=O)OCc1ccccc1)C(=O)N[C@@H](Cc1cnc[nH]1)C(=O)N[C@@H](CC(=O)OC)C(=O)CF (Cbz-LE(OMe)HD(OMe)-CH2F) | inactive | 
31 | CC[C@@H]1C(=O)O[C@]23C=C[C@@H]4C(C(=O)OC)=CO[C@H](O[C@@H]12)[C@@H]43 | inactive | 
32 | OC[C@H]1O[C@@H](OCCc2ccccc2)[C@H](O)[C@@H](O)[C@@H]1O | inactive | 
33 | CNC(=O)c1ccc2c(c1)CCO[C@H]2CCN1CCN(c2ccc(C(N)=O)cc2)CC1 | inactive | 
34 | CC1=CC2=C(C)C(=O)[C@](C)(O)[C@H](O)C2=CO1 | inactive | 
35 | COc1cc(O)c(C(=O)O)c(CCc2ccccc2)c1 | 22.4 µM (active) | 
36 | CC1OC(OC2C(OC(=O)[C@]34CCC(C)(C)C[C@H]3C3=CCC5[C@@]6(C)CC[C@H](OC7OC(C(=O)O)C(O)C(O)C7O)C(C)(C)C6CC[C@@]5(C)[C@]3(C)CC4O)OC(CO)C2O)C(O)C(O)C1OC1OCC(O)C(O)C1O (some centres undefined) | inactive | 
37 | CC1=C2C(=O)C=C(CO)C2C2OC(=O)C(CS(=O)(=O)O)C2C(OC(=O)Cc2ccc(O)cc2)C1 (centres undefined) | inactive | 
38 | CC(=O)OCC1=CCC2C(C)(C)CCCC2(C)C12CCC(C)(CC(=O)O)O2 (centres undefined) | inactive | 
39 | O=C(O)Cn1nnc(-c2ccc(CN(CCCCOc3ccc(CN4CCCC4)cc3)CCc3ccccc3)cc2)n1 | inactive | 
